Among the data in PubChem BioAssay (NCATS) are Potency values, retold here.

Where “and” joins values, the source holds several entries; their conditions need not be identical. Identical values can stand only once. Records with an inconclusive call do not appear. A call without a number means that no potency is given here. Where a structure was tested more than once in an assay, its records may differ in their call. Calls of active or inactive are those of the source. Calls come from the whole dose curve; as a rule, active = well fitted inhibition curve with a large enough effect; inconclusive = small, poorly fitted or top-dose-only effect; inactive = flat fitted curve, though single readings scatter.
Potency is the fitted concentration of half-maximal effect.

This assay in a line: P-glycoprotein substrates identified in KB-8-5-11 adenocarcinoma cell line, qHTS therapeutic library screen (AID 1346987). Note: nearly all actives have a fitted effect of over 65% in size. Conditions: KB-8-5-11 (P-gp overexpressing) viability, CellTiter-Glo, 72 h; series mostly up to 44.5 µM. An excerpt:
The ATP-binding cassette transporters P-glycoprotein (P-gp) is known to limit brain penetration of many chemotherapy drugs. […] As such, we developed a high-throughput screen (HTS) to identify substrates of P-gp from a series of chemical libraries including the National Center for Advancing Translational Sciences Pharmaceutical Collection NPC, 2,816 compounds), testing a total of 10,804 compounds, most of which have known mechanisms of action. We used the CellTiter-Glo viability assay to test library compounds against the parental KB-3-1 human cervical adenocarcinoma cell line and the colchicine-selected sub-line KB-8-5-11 that over-expresses P-gp. KB-8-5-11 cells were also tested in the presence of a P-gp inhibitor (tariquidar) to assess reversability of transporter-mediated resistance. Of the tested compounds, a total of 90 P-gp substrates were identified including 55 newly identified P-gp substrates. Substrates were confirmed using an orthogonal killing assay against HEK-293 cells transfected with P-gp. As exemplars, we confirmed that […] (cyclin-dependent kinase inhibitor); AT9283, (Janus kinase 2/3 inhibitor); ispinesib (kinesin spindle protein inhibitor); gedatolisib (PKI-587, phosphoinositide 3-kinase/mammalian target of rampamycin inhibitor); GSK-690693 (AKT inhibitor); and KW-2478 (heat shock protein 90 inhibitor) were substrates , and direct ATPase stimulation was assessed. ABCG2 was also found to confer high levels of resistance to AT9283, GSK-690693 and gedatolisib, while ispinesib, AT7519 and KW-2478 were weaker substrates.
The HeLa derivative cell line, KB-3-1, and its colchicine-selected, P-gp-overexpressing subline, KB-8-5-11 were maintained in DMEM with 10% FCS and Pen/Strep with glutamine at 37 degree C in 5% CO2. For KB-8-5-11 cells, colchicine was added to the medium at a concentration of 100 ng/mL. HEK-293 cells transfected with empty vector (pcDNA) or vector containing human ABCB1 (MDR-19) or ABCG2 (R-5) have been described previously (Robey, Lin, Qiu, Chan & Bates, 2011) and were maintained in EMEM supplemented with 10% FCS, Pen/Strep and glutamine with 2 mg/ml G418 to select for the expression of the transporter. Cultures were confirmed to be free of mycoplasma infection using the MycoAlert Mycoplasma Detection Kit (Lonza, Walkersville, MD). For the screen, assay medium was identical to culture medium except for KB-8-5-11 where colchicine was excluded from the medium.
All cell lines were plated into 1536-well plates at 500 cells/well in 5 uL media. Compounds were then pinned in dose-response using a 1536-head pin tool (Kalypsis, San Diego, CA) and plates were incubated at 37 degree C in 5% CO2 for an additional 72 h. CellTiter-Glo reagent (Promega) was dispensed into the wells, incubated for 5 min and luminescence was read on a ViewLux instrument (Perkin-Elmer). Cytotoxic compounds were defined as those that yielded a curve class of -1.1, -1.2, -2.1, -2.2, -2.3, or -2.4, a maximum response of >50% and an AC50 of < 10 uM. Cherry-picked hits from screening analysis were tested with both the KB pair of cell lines, and the pcDNA (empty vector control) and MDR-19 (P-gp overexpressing) pair were tested, in the absence and presence of tariquidar.
As for `O=C(c1ccccc1)c1ccc2n1CCC2C(=O)O` (stereo not given), the Potency entry was “inactive”.

Regarding `Oc1ccc(OCc2ccccc2)cc1`, the Potency entry was “inactive”.

`COc1cc2c(cc1OC)C1CC(=O)C(CC(C)C)CN1CC2` (stereo not given): the Potency entry was “inactive”.

For the molecule `CNC[C@@H](O)[C@@H](O)[C@H](O)[C@H](O)CO`, the Potency entry was “inactive”.

For the molecule `CCOc1cc(CC(=O)N[C@@H](CC(C)C)c2ccccc2N2CCCCC2)ccc1C(=O)O`, the Potency entry was “inactive”.

Turning to `CCCCCCCCCCCCCCCCCCCCCCO`, the Potency result is “inactive”.

On to `Cc1ccc(S(=O)(=O)NC(=O)NN2CC3CCCC3C2)cc1` (stereo not given), for which the Potency result is “inactive”.

As for `S=c1nc[nH]c2nc[nH]c12`, the Potency was 2.59 µM (active) and 2.64 µM (active).

`O=C1CCc2ccc(OCCCCN3CCN(c4cccc(Cl)c4Cl)CC3)cc2N1`: the Potency result was “inactive”.

With `O=C1c2c(O)cc(O)cc2OC(c2ccc(O)c(O)c2)C1O` (stereo not given), the Potency entry is “inactive”.

With `O=C(NOCC1CC1)c1ccc(F)c(F)c1Nc1ccc(I)cc1Cl`, the Potency is 18.4 µM (active).

As for `N[C@@H](Cc1cc(I)c(Oc2cc(I)c(O)c(I)c2)c(I)c1)C(=O)O`, the Potency entry is “inactive”.

As to `COCCCOc1ccnc(CS(=O)c2nc3ccccc3[nH]2)c1C` (stereo not given), the Potency was 3.66 µM (active) and inactive.

Regarding `CC1(C)NC(=O)N(c2ccc([N+](=O)[O-])c(C(F)(F)F)c2)C1=O`, the Potency is 13 µM (active) and inactive.

Turning to `CCCCc1ccc2nc(NC(=O)OC)[nH]c2c1`, the Potency was 11.8 nM (active) and 111 nM (active).

Turning to `Cc1ncc([N+](=O)[O-])n1CC(C)O` (stereo not given), the Potency result was “inactive”.

As for `CCN(CC)CCOc1ccc(Cc2ccccc2)cc1`, the Potency entry was “inactive”.

`Cc1cc(=O)oc2cc(O)ccc12`: the Potency result was “inactive”.

`Cc1nccn1CC1CCc2c(c3ccccc3n2C)C1=O` (stereo not given): the Potency result is “inactive”.

With `O=C(NC(Cc1cc(=O)[nH]c2ccccc12)C(=O)O)c1ccc(Cl)cc1` (stereo not given), the Potency result is “inactive”.

Regarding `CCCOc1ccc2nc(NC(=O)OC)[nH]c2c1`, the Potency was 231 nM (active) and 651 nM (active) and 11.8 nM (active).

In the case of `N=C(N)c1ccc2cc(OC(=O)c3ccc(N=C(N)N)cc3)ccc2c1`, the Potency result is “inactive”.

For `CC(C)[N+]1(C)[C@@H]2CC[C@H]1CC(OC(=O)C(CO)c1ccccc1)C2` (stereo not given in full), the Potency result is “inactive”.

As to `COC(=O)N[C@H](C(=O)N[C@@H](Cc1ccccc1)[C@@H](O)CN(Cc1ccc(-c2ccccn2)cc1)NC(=O)[C@@H](NC(=O)OC)C(C)(C)C)C(C)(C)C`, the Potency result is “inactive”.

Take `CC(=O)O[C@H]1C(=O)[C@@]2(C)C([C@H](OC(=O)c3ccccc3)[C@]3(O)C[C@H](OC(=O)[C@H](O)[C@@H](NC(=O)c4ccccc4)c4ccccc4)C(C)=C1C3(C)C)[C@]1(OC(C)=O)CO[C@@H]1C[C@@H]2O` (stereo not given in full): the Potency was 209 nM (active) and 1.01 µM (active).

Regarding `Cc1ccc(NC(=O)c2ccc(CN3CCN(C)CC3)cc2)cc1Nc1nccc(-c2cccnc2)n1`, the Potency entry is “inactive”.

On to `CN(C)CCCC1(c2ccc(F)cc2)OCc2cc(C#N)ccc21` (stereo not given), for which the Potency result was “inactive”.

Take `Nc1ncn([C@H]2C[C@H](O)[C@@H](CO)O2)c(=O)n1`: the Potency entry was “inactive”.

Turning to `CC1=C(C(=O)O)N2C(=O)[C@@H](NC(=O)[C@H](N)C3=CCC=CC3)[C@H]2SC1`, the Potency result was “inactive”.

For the molecule `Cc1ccc(Nc2nccc(N(C)c3ccc4c(C)n(C)nc4c3)n2)cc1S(N)(=O)=O`, the Potency entry was “inactive”.

Consider `COc1cc(OC)c(C(=O)CCCN2CCCC2)c(OC)c1`, for which the Potency entry was “inactive”.

`COc1c(O)cc2c(c1O)[C@@H]1O[C@H](CO)[C@@H](O)[C@H](O)[C@H]1OC2=O`: the Potency entry was “inactive”.

On to `CC(=O)Nc1ccc(O)cc1`, for which the Potency result is “inactive”.

As for `COC(=O)C1=C(C)NC(C)=C(C(=O)OCCCN2CCC(c3ccccc3)(c3ccccc3)CC2)C1c1cccc([N+](=O)[O-])c1` (stereo not given), the Potency entry is “inactive and 10.3 µM (active)”.

`C[Se]CCC(N)C(=O)O` (stereo not given): the Potency entry was “inactive”.

As for `Cc1c(OCC(F)(F)F)ccnc1CS(=O)c1nc2ccccc2[nH]1` (stereo not given), the Potency entry is “inactive”.

On to `COc1cc2c(N3CCN(C(=O)Nc4ccc(OC(C)C)cc4)CC3)ncnc2cc1OCCCN1CCCCC1`, for which the Potency entry is “inactive”.

As to `C=C(c1ccc(C(=O)O)cc1)c1cc2c(cc1C)C(C)(C)CCC2(C)C`, the Potency entry was “inactive”.

Consider `O=C(O)c1cccc(-c2noc(-c3ccccc3F)n2)c1`, for which the Potency entry was “inactive”.

Turning to `Cc1cccc(-c2[nH]ncc2-c2ccc3ncccc3n2)n1`, the Potency entry is “inactive”.
